High-throughput results: PubChem, NMMLSC
Rows were chosen to be rich in hits. Some 3.5% of all compounds tested hit in one or more screens of this group.
BoNT F protease: blocks Botulinum neurotoxin F light chain protease; actives 0.22% (n = 360,000); inhibition, % at 10 µM; Multiplex microsphere protease cleavage assay, flow cytometry; in the data active = inhibition above about 35%, passing the limit was not always enough; inconclusive = no clear call, values can overlap the other calls; also: plate controls were buffer without enzyme for full effect and enzyme alone for no effect
Anthrax LF prot: blocks Bacillus anthracis lethal factor protease; P15917; multiplex microsphere protease cleavage assay, LF; inhibition, % at 10 µM; actives 0.12% (n = 360,000); AID 588501; also: plate controls were buffer without enzyme for full effect and enzyme alone for no effect
Target sequence (P15917 whole entry, looked up): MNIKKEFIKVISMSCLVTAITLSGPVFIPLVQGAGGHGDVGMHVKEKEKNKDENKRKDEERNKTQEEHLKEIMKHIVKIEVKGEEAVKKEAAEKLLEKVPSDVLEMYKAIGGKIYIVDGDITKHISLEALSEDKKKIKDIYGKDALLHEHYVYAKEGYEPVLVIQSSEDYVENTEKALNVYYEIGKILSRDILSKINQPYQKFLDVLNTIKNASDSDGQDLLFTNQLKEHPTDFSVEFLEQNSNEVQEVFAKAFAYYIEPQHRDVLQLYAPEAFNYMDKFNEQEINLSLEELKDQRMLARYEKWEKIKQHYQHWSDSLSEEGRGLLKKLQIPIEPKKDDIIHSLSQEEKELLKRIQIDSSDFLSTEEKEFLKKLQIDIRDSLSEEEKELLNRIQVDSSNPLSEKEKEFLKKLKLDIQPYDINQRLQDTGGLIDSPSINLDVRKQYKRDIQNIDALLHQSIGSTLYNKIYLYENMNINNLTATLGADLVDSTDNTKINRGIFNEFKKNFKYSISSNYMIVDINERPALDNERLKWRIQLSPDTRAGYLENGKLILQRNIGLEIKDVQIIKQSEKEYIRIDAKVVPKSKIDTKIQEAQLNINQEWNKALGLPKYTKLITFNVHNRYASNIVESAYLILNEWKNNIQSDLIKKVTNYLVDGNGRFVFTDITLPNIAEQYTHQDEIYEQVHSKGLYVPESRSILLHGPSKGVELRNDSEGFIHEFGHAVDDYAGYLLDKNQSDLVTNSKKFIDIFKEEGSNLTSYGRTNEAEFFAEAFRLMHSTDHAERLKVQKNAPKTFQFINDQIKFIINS
BoNT-A LC inh2: inhibitors of Botulinum neurotoxin A light chain protease. actives 0.17% (n = 360,000). multiplex microsphere protease substrate cleavage, flow cytometry. inhibition, % at 10 µM; also: plate controls were buffer without enzyme for full effect and enzyme alone for no effect
Bead autofluor: counter-screen for toxin protease inhibitors: compound fluorescence | AID 624483 | compound autofluorescence counterscreen, microsphere flow cytometry; stronger effect = higher value | fluorescence intensity (no concentration beside the values) | actives 3.1% (n = 360,000); in the data active = fluorescence intensity above about 16000; inconclusive = no clear call, values can overlap the other calls
Active calls of the source: *; ? = inconclusive. Rule as the data show it, unless noted: active = inhibition above about 30%; inconclusive = no clear call, values can overlap the other calls; inactive = below that.

SMILES | BoNT F protease | Anthrax LF prot | BoNT-A LC inh2 | Bead autofluor
CCc1nc(SCc2ccc(OC)cc2)n[nH]1 | -19 | 0 | -7 | 3189
O=C(c1cccnc1)N1CCCc2ccccc21 | -2 | -2 | 0 | 20718*
Cc1cc2n(c(=O)c1C#N)CCCN2c1ccccc1 | -3 | 0 | 0 | 16496*
O=C(Nc1cccc(C(F)(F)F)c1)C1CCN(S(=O)(=O)c2ccc(N3CCCC3=O)cc2)CC1 | -2 | 0 | 1 | 4380
CN(C(=S)NC(=O)C1(C)CC1(Cl)Cl)c1ccccc1 (stereo not drawn) | -4 | 1 | 0 | 23191*
CC(=O)Nc1ccc(S(=O)(=O)NCCC(=O)OCC(=O)c2cc(C)ccc2C)cc1 | 0 | -2 | 1 | 5078
CC(C)(C)S(=O)N1Cc2cc(C(=O)NCc3ccc4c(c3)OCO4)nc(-c3cccc(-c4ccccc4)c3)c2[C@@H]1CCO (stereo partly drawn) | -12 | 1 | 0 | 5724
COc1ccc(N2CCN(S(=O)(=O)c3cccc(C(F)(F)F)c3)CC2)cc1 | -4 | -11 | 1 | 20076*
O=c1[nH]c(-c2ccccn2)nc2sc(-c3ccccc3)cc12 | -5 | -2 | -1 | 4794
CCOc1cc(C(=O)OCC(=O)Nc2cc(C)on2)cc(OCC)c1OCC | -6 | 3 | -5 | 22120*
CCCCN(C(=O)C(C)Oc1ccc(Br)cc1)c1c(N)n(CC(C)C)c(=O)[nH]c1=O (stereo not drawn) | 3 | -5 | 1 | 2941
COc1ccc(C(=O)Oc2coc(CSc3nnc(NC(=O)c4cccs4)s3)cc2=O)cc1 | 3 | 0 | 0 | 2075
COc1ccc(Cn2ccnc2SCC(=O)Nc2nnc(C)s2)cc1 | -9 | 0 | -1 | 6038
COc1ccc(OC(=O)CCCN2C(=O)c3ccccc3C2=O)cc1 | -3 | -4 | -3 | 24000*
Nc1ncnc2c1ncn2[C@@H]1O[C@H](C(=O)NS(=O)(=O)c2cccs2)[C@@H](O)[C@H]1O | -13 | -1 | -1 | 4369
COc1ccc(OC(=O)c2cccc(S(=O)(=O)N3CCCC3)c2)cc1 | -5 | -3 | -5 | 24453*
COC(=O)C1=C(C(=O)OC)[C@]2([C@H]3CCCCN[C@@H](Cc4ccccc4)C(=O)N3Cc3ccccc3)C=C[C@H]1O2 | -6 | -7 | 0 | 4305
CCC(C)(C)n1nnnc1C(C(C)C)N(Cc1cccnc1)Cc1ccco1 (stereo not drawn) | 0 | -8 | 0 | 3446
Cc1ccccc1C(=O)NC1CCN(CC(=O)Nc2ccccc2Cl)CC1 | 9 | 1 | 4 | 3584
COc1ccc(-c2nc(CS(=O)CC(=O)N3CCOCC3)c(C)o2)cc1OC (stereo not drawn) | -11 | -2 | 1 | 4381
O=C(c1ccc2ccccc2n1)N1CCN(S(=O)(=O)c2ccccc2)CC1 | -3 | 5 | 0 | 3196
CSc1ccccc1C(=O)Nc1ccccc1C(=O)NC(C)C | 1 | 2 | 0 | 4562
CC1CSc2ccccc2NC1=S (stereo not drawn) | -2 | -6 | 0 | 16476*
CCOc1ccc(OCCC(=O)N(CCCOC)c2c(N)n(Cc3ccccc3)c(=O)[nH]c2=O)cc1 | -1 | -1 | -3 | ?
CCc1ccc(C(C)NC(=O)/C=C/c2ccc(Br)cc2)cc1 (stereo not drawn) | 2 | -1 | -1 | 22674*
SMILES | BoNT F protease | Anthrax LF prot | BoNT-A LC inh2 | Bead autofluor
Cc1c(C(=O)NCc2cccnc2)oc2ccccc12 | -3 | -1 | -1 | 23977*
O=C(c1ccc(Cl)c(S(=O)(=O)NCc2ccccc2)c1)N1CCN(c2ccccn2)CC1 | 0 | 0 | 2 | 18872*
Cc1c(NS(C)(=O)=O)c(=O)n(-c2ccccc2)n1C | -11 | -3 | -1 | 3673
CCc1c(C)sc(NC(=O)c2cc(-c3ccco3)on2)c1C#N | -1 | 1 | 1 | 23332*
COc1ccc(OC)c(NC(=O)c2cc(S(=O)(=O)N(C)C)ccc2N2CCCC2)c1 | -1 | 1 | -3 | 6993
N/C(=N\OC(=O)C12CC3CC(CC(C3)C1)C2)c1cccnc1 | 13 | 1 | 0 | 9199
COCCNc1nc2c(c(=O)n(Cc3ccc(OC)cc3)c(=O)n2C)n1C | -2 | -3 | -1 | 22936*
CCCn1c(N)c(Sc2ccccc2)c(=O)n(CCC)c1=O | -1 | -1 | -1 | 19729*
CCN(CC)S(=O)(=O)c1ccc(Cl)c(C(=O)NC)c1 | 9 | 0 | 0 | 2453
COc1ccc(NC(=O)c2oc3ccccc3c2NC(=O)c2ccco2)cc1 | -8 | 0 | -5 | 21689*
CCN1CCN(c2nc3ccccn3c(=O)c2/C=C(\C#N)S(=O)(=O)c2ccccc2)CC1 | ? | 33* | ? | 4035
Cc1noc(C)c1CSc1ccc(Br)cc1 | -4 | -4 | 1 | 10395
COc1ccc(OCC(=O)N2CCN(c3nnc(-c4ccc(C)cc4)c4ccccc34)CC2)cc1 | ? | -6 | -5 | 5053
CC(=O)c1cnc(Nc2cccc(Cl)c2Cl)s1 | -5 | 1 | 0 | 4964
COc1ccc(C(C)=O)cc1CN1C(=O)C(C)N(c2ccc(C)cc2)C1=O (stereo not drawn) | 5 | -7 | ? | 18676*
C=CCNC(=O)c1cc(-c2ccc(Br)cc2)on1 | 0 | 1 | 0 | 22477*
O=C(Cc1coc2ccc3ccccc3c12)NCc1ccccc1 | -3 | -1 | -2 | 20707*
COc1ccccc1C(=O)N1CCN(C(=O)c2oc3c(C)c(C)ccc3c2C)CC1 | 7 | -4 | 0 | 2999
O=c1c2c(nc3c(-c4cccc(Br)c4)c[nH]n13)CCCC2 | -6 | -4 | -2 | 16678*
Cc1c(C(=O)NC2CC2)oc2ccc(S(=O)(=O)N3CCCCCC3)cc12 | -10 | -5 | -1 | 9015
CCOC(=O)c1ccc(NC(=O)CC2SC3=NCCN3C2=O)cc1 (stereo not drawn) | -1 | -14 | 0 | 5738
O=C(Oc1ccc(-c2nnco2)cc1)C1CCN(C(=O)c2ccc(F)cc2)CC1 | -4 | 0 | 0 | 6074
COC(=O)c1cc(OC)c(OC)cc1NC(=O)CSc1nnc(-c2cccnc2)n1C | -6 | 1 | -4 | 20945*
Cc1ccc(C2C(=O)N(C3CCC(C)CC3)CC(=O)N2C2CCCC2)cc1 (stereo not drawn) | -2 | 1 | -4 | 23411*
Cc1ccc(C(=O)O/N=C2\CCSc3ccc(C)cc32)cc1 | 0 | -5 | ? | 19396*
SMILES | BoNT F protease | Anthrax LF prot | BoNT-A LC inh2 | Bead autofluor
COc1ccc(C(=O)CSc2nc(N)nc(SC)c2C#N)cc1 | 10 | -3 | 6 | 19201*
COc1ccc(C2N=C(Nc3ccc(C)cc3)Nc3nc(C)cc(=O)n32)cc1 (stereo not drawn) | 2 | -2 | -1 | 3770
CN(C)c1cncc(C(=O)O)c1 | -3 | -2 | 0 | 2136
COc1ccc(CCNC(=O)CCCn2c(=S)[nH]c3cc4c(cc3c2=O)OCO4)cc1OC | 2 | 2 | 0 | 3809
CCCCC(=O)Nc1ccc(C(=O)N2CCC(C(=O)OCC)CC2)cc1 | 3 | 2 | 1 | 23061*
CC(=O)N(CCC1(C(C)C)CCOC(C)(C)C1)Cc1ccco1 (stereo not drawn) | 1 | 0 | ? | 19564*
Cc1ccc(C)c(N2CCN(C(=O)c3ccc(NC4=NC5CS(=O)(=O)CC5S4)cc3)CC2)c1 (stereo not drawn) | -14 | -3 | -1 | 5609
COc1ccc(C(=O)CSc2nc3nn(-c4ccccc4)c(=O)c-3c3n2CCCCC3)c(OC)c1 | 0 | -3 | 0 | 3906
COc1ccc(S(=O)(=O)N(CC(=O)NCc2ccncc2)c2ccc(C)cc2)cc1Br | -24 | 8 | -1 | 3253
COc1cc(C(=O)NCCC(=O)NCCCN2CCCCC2)cc(OC)c1OC | -6 | -6 | -7 | 25617*
Cn1c2ccc(Cl)cc2c2nc3ccccc3nc21 | 18 | 25 | 40* | 4173
Cc1ccc(S(=O)(=O)N(C)C)cc1NC(=O)CSc1nc2ncc(Cl)cc2[nH]1 | -9 | -5 | -4 | 6105
CCCNC(=O)C1(C)CCN1C(=O)Cc1ccc(C(C)(C)C)cc1 (stereo not drawn) | -7 | -4 | 0 | 3669
CC(C)CCNC(=O)c1cnn2c(C(F)(F)F)cc(-c3ccco3)nc12 | 7 | -5 | 7 | 19781*
